Source: PubChem BioAssay (Tox21)
Values without a mark were called inactive. Inconclusive results are not listed. Entries that show only a call come without a potency. Activity calls are given as the source filed them. Calls follow the shape of the full dose curve.

Key:
[1] = target: Acetylcholinesterase (Homo sapiens) (UniProt P22303); test: Acetylcholinesterase (AChE) small molecule antagonists: colormetric cell-based qHTS assay (AID 1347395); details: SH-SY5Y cells AChE activity, colorimetric (Ellman); series mostly up to 115 µM; also: nearly all actives have a fitted effect of over 30% in size; also: potency is read from the fitted curve at half-maximal effect
Acetylcholinesterase (Homo sapiens), sequence (P22303 whole entry, looked up): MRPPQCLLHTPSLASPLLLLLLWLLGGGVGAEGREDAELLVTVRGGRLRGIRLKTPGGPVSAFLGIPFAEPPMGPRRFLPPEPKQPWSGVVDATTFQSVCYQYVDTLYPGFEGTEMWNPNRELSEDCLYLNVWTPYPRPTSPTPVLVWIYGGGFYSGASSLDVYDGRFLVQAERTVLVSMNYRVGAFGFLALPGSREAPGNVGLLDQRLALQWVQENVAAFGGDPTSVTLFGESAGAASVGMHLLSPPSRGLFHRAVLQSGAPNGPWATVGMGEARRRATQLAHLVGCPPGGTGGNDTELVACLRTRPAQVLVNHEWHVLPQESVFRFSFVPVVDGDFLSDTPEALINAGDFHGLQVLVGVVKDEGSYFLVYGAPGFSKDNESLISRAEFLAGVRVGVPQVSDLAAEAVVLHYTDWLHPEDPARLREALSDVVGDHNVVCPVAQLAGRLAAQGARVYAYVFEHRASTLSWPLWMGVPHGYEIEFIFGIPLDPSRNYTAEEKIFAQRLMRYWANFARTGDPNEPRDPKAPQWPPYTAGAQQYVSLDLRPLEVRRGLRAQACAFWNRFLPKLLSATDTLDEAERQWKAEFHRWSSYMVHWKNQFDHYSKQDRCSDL
Method in brief: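 SH-SY5Y cells attached overnight, exposed to compound 30 min at 37 C, then given DTNB/acetylthiocholine; after 90 min at 37 C, colorimetric thiocholine read gives cellular AChE activity.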

[2] = target: Acetylcholinesterase (Homo sapiens) (UniProt P22303); test: Acetylcholinesterase (AChE) small molecule antagonists: enzyme-based qHTS assay (AID 1347397); details: Potency: AChE enzyme activity inhibition; outcome: AChE enzyme activity inhibition; series mostly up to 115 µM; also: nearly all actives have a fitted effect of over 55% in size; also: potency is read from the fitted curve at half-maximal effect
Method in brief: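 Absorbance-based detection of thiocholine with DTNB served as the read-out. Recombinant human AChE was exposed to compound for 30 min at RT before a 10 min RT incubation with acetylthiocholine.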

[3] = target: Acetylcholinesterase (Homo sapiens) (UniProt P22303); test: Acetylcholinesterase (AChE) small molecule antagonists: fluorescence cell-based qHTS assay (AID 1347398); details: SH-SY5Y cells; Potency: AChE activity; outcome: AChE activity; series mostly up to 115 µM; also: nearly all actives have a fitted effect of over 50% in size; also: potency is read from the fitted curve at half-maximal effect
Method in brief: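 Fluorimetric cell-based assay: intact SH-SY5Y cells, 30 min compound preincubation at 37 C, acetylthiocholine substrate with thiol probe Thiolite Green, 40 min RT development, fluorescence 490/520 nm.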

[4] = target: Acetylcholinesterase (Homo sapiens) (UniProt P22303); test: Acetylcholinesterase (AChE) small molecule antagonists: enzyme-based qHTS assay with human liver microsomes (AID 1347399); details: Potency: qHTS inhibition; outcome: qHTS inhibition; series mostly up to 115 µM; also: nearly all actives have a fitted effect of over 60% in size
Method in brief: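 Recombinant human AChE (50 mU/mL in the enzyme mix) and human liver microsomes (0.25 mg/mL final) were preincubated with compound and NADPH (0.25 mg/mL final) for 30 min at 37 C. Acetylthiocholine/DTNB was then added; thiocholine was read colorimetrically after 10 min at room temperature.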

Compound | Potency [1] | Potency [2] | Potency [3] | activity, negative = inhibition [1] | Potency [4]
CC1(C)CCC(C)(C)c2cc(NC(=O)c3ccc(C(=O)O)cc3)ccc21 | inactive | inactive |  |  | 
CC1=CC[C@@]23C[C@@H]1C(C)(C)[C@@H]2CC[C@H]3C | inactive | inactive | inactive |  | 
COc1ccc(C(=O)c2ccc(OC)cc2O)c(O)c1 | inactive | inactive | inactive |  | 
O=C(OCCc1ccccc1)c1ccccc1 | inactive | inactive | inactive |  | 
CC(=O)Oc1cccc(C)c1 | inactive | inactive |  |  | 
CCOC(=O)C1=NN(c2ccc(Cl)cc2Cl)C(C)(C(=O)OCC)C1 (configuration not stated) | inactive | inactive | inactive |  | 
CCCCOC(=O)CCCCCCCC(=O)OCCCC | inactive | inactive | inactive |  | 
O=C(CCN1CCN2CCCC2C1)N1c2ccccc2Sc2ccc(Cl)cc21 (configuration not stated) |  |  |  | 0% [at 23.6 µM] | 
CC[N+](C)(CC)CCOC(=O)C(O)(c1ccccc1)C1CCCCC1 (configuration not stated) | inactive | inactive | inactive |  | 
Cc1onc(-c2c(Cl)cccc2Cl)c1C(=O)N[C@@H]1C(=O)N2[C@@H]1SC(C)(C)[C@@H]2C(=O)O | inactive | inactive | inactive |  | 
Cc1oc2c(NC(=O)c3c(Cl)cccc3Cl)cccc2c1C(C)(C)O | inactive | inactive | inactive |  | 
Cc1c(N)cccc1Cl | inactive | inactive |  |  | 
CN(C)c1ccc(N=Nc2ccccc2C(=O)O)cc1 | inactive | inactive | inactive |  | 
CCOc1ccc2ccccc2c1C(=O)N[C@@H]1C(=O)N2[C@@H]1SC(C)(C)[C@@H]2C(=O)O | inactive | inactive | inactive |  | 
C=CC(=O)NCOCC(C)C | inactive | inactive | inactive |  | 
C=C[Si](C)(C)O[Si](C)(C)C=C | inactive | inactive | inactive |  | 
CC(CC1c2ccccc2CCc2ccccc21)CN(C)C (configuration not stated) | inactive | inactive | inactive |  | 
CN1CCCN=C1COC(=O)C(O)(c1ccccc1)C1CCCCC1 (configuration not stated) | inactive | inactive | inactive |  | 
Cc1ncc([N+](=O)[O-])n1CC(C)O (configuration not stated) | inactive | inactive | inactive |  | 
OCc1cc(C(O)CNCCCCCCOCCCCc2ccccc2)ccc1O (configuration not stated) | inactive | inactive |  |  | 
OCc1c[nH]c2ccccc12 | inactive | inactive |  |  | 

Compound | Potency [1] | Potency [2] | Potency [3] | activity, negative = inhibition [1] | Potency [4]
CCN(CC)CCOc1ccccc1C(=O)CCc1ccccc1 | inactive | inactive |  |  | 
CCCCCCC(C)Nc1ccc(Nc2ccccc2)cc1 (configuration not stated) | inactive | inactive | inactive |  | 
CC(=O)OC1C2(C)CCC(C2)C1(C)C (configuration not stated) | inactive | inactive | inactive |  | 
Clc1cccnc1 | inactive | inactive |  |  | 
Cc1nc(-c2ccccn2)ncc1C(=O)Nn1cc(C)c2cc(F)ccc21 | inactive | inactive |  |  | 
O[C@@H](CNC[C@H](O)[C@H]1CCc2cc(F)ccc2O1)[C@@H]1CCc2cc(F)ccc2O1 | inactive | inactive |  |  | 
COC(/C=C(\C)CCC=C(C)C)OC | inactive | inactive | inactive |  | 
CC(C)(C)c1cc(CCC(=O)NN)cc(C(C)(C)C)c1O | inactive | inactive | inactive |  | 
CCCCc1ccc2c(n1)[C@@H](c1ccc(OC)cc1C[C@H](C)C(=O)O)[C@H](C(=O)O)[C@H]2c1ccc2c(c1)OCO2 | inactive | inactive | inactive |  | 
CC[C@@H](N)CO | inactive | inactive | inactive |  | 
COc1cc(C(C)=O)ccc1OCCCN1CCC(c2noc3cc(F)ccc23)CC1 | 19.5 µM (active) | inactive |  |  | 
N#CC1(N)CCCCC1 | inactive | inactive | inactive |  | 
OC[C@@H](O)[C@H](O)[C@@H](O)[C@@H](O)CO | inactive | inactive | inactive |  | 
Nc1ccc(NCCO)c([N+](=O)[O-])c1 | 35.6 µM (active) | 71 µM (active) | 35.6 µM (active) |  | 
CCCCCCCCCCCCSCCOCCO | inactive | inactive |  |  | 
COC(=O)CSc1cc(N=c2sc(=O)n3n2CCCC3)c(F)cc1Cl | inactive | inactive |  |  | 
CCC(Cc1ccccc1)(C(=O)c1ccc(N2CCOCC2)cc1)N(C)C (configuration not stated) | inactive | inactive |  |  | 
CO[C@@H]1[C@@H](O[C@@H]2O[C@H](C)[C@@H](O[C@H]3C[C@@](C)(O)[C@@H](O)[C@H](C)O3)[C@H](N(C)C)[C@H]2O)[C@@H](CC=O)C[C@@H](C)[C@@H](O[C@@H]2CC[C@H](N(C)C)[C@@H](C)O2)/C=C/C=C/C[C@@H](C)OC(=O)C[C@H]1OC(C)=O | inactive | inactive |  |  | 
NCC1CCCC(CN)C1 (configuration not stated) | inactive | inactive | inactive |  | inactive
O=C1C=CCCC1 | inactive | inactive | inactive |  | 
COc1nc(C)nc(Cl)c1NC1=NCCN1 | inactive | inactive | inactive |  | inactive
